# Data reported in PubChem BioAssay (NCATS).
# Records with an inconclusive call do not appear. Entries that show only a call come without a potency. Activity calls are given as the source filed them. The call rests on the fitted dose curve; in most records, active means well fitted curve in the direction sought with a large enough effect; inconclusive means small, poorly fitted or top-dose-only effect, or another doubt; inactive means no such curve, though single readings can be large; an effect the other way counts as inactive or inconclusive.
# Tests used:
# [1] = qHTS of pediatric cancer cell lines to identify multiple opportunities for drug repurposing: Primary screen for Rh18 cells (AID 1347102); further: nearly all actives have a fitted effect of over 65% in size
# Procedure, shortened: (§1)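 Viability after 48 h compound treatment at 37C, 500-1,000 cells/well, read as ATP luminescence with CellTiter-Glo. Primary screens used 11-point (MIPE, 0.78 nM-46 µM) or 8-point (NPC, 0.59 nM-46 µM) final concentrations; follow-up screens used 11-point dilutions.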
# [2] = qHTS of pediatric cancer cell lines to identify multiple opportunities for drug repurposing: Primary screen for OHS-50 cells (AID 1347103); further: nearly all actives have a fitted effect of over 40% in size; further: potency means the concentration at half of the fitted maximal effect
# Procedure, shortened: (§2)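 Cells (500-1,000/well) rested 5 h, then received compounds for 48 h; metabolically active cells were measured by CellTiter-Glo luminescence. Final concentrations spanned up to 46 µM (MIPE, 11-point) or 0.59 nM-46 µM (NPC, 8-point) in primary screens, 11-point in follow-ups.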
# [3] = qHTS of pediatric cancer cell lines to identify multiple opportunities for drug repurposing: Primary screen for RD cells (AID 1347104); further: nearly all actives have a fitted effect of over 55% in size; further: potency means the concentration at half of the fitted maximal effect
# Procedure, shortened: (§3)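 500-1,000 cells/well; 5 h pre-incubation 37 °C/5% CO2; compound pinned; 48 h; CellTiter-Glo, 15 min RT; luminescence. MIPE 11-pt from 0.78 nM, NPC 8-pt from 0.59 nM final. Bortezomib 2.3 µM final as positive control.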
# [4] = qHTS of pediatric cancer cell lines to identify multiple opportunities for drug repurposing: Primary screen for MG 63 (6-TG R) cells (AID 1347105); further: nearly all actives have a fitted effect of over 50% in size; further: potency means the concentration at half of the fitted maximal effect
# Procedure, shortened: as §3
# [5] = qHTS of pediatric cancer cell lines to identify multiple opportunities for drug repurposing: Primary screen for control Hh wild type fibroblast cells (AID 1347106);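 further: series mostly up to about 46 µM; a drop in luminescence marks cytotoxicity and a rise apparent proliferation; nearly all actives have a fitted effect of over 55% in size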
# Procedure, shortened: as §1
# [6] = qHTS of pediatric cancer cell lines to identify multiple opportunities for drug repurposing: Primary screen for Rh30 cells (AID 1347107); further: series mostly up to about 46 µM; nearly all actives have a fitted effect of over 75% in size
# Procedure, shortened: as §1
# [7] = qHTS of pediatric cancer cell lines to identify multiple opportunities for drug repurposing: Primary screen for Rh41 cells (AID 1347108); further: nearly all actives have a fitted effect of over 70% in size; further: potency means the concentration at half of the fitted maximal effect
# Procedure, shortened: as §3
# [8] = qHTS of pediatric cancer cell lines to identify multiple opportunities for drug repurposing: Primary screen for BT-12 cells (AID 1347101); further: nearly all actives have a fitted effect of over 25% in size; further: potency means the concentration at half of the fitted maximal effect
# Procedure, shortened: as §2
# [9] = qHTS of pediatric cancer cell lines to identify multiple opportunities for drug repurposing: Confirmatory screen for NB1643 cells (AID 1347109); further: nearly all actives have a fitted effect of over 45% in size
# Procedure, shortened: as §1
# [10] = qHTS of pediatric cancer cell lines to identify multiple opportunities for drug repurposing: Confirmatory screen for SK-N-MC cells (AID 1347111);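 further: cells exposed to compound for 48 h before the readout; nearly all actives have a fitted effect of over 70% in size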; further: potency means the concentration at half of the fitted maximal effect
# Procedure, shortened: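 SK-N-MC cells at 500-1,000 cells/well in growth media were pre-incubated 5 h, then exposed to compounds at 11-point dilutions for 48 h at 37 degrees C, 5% CO2. Viability was read as CellTiter-Glo luminescence.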
# [11] = qHTS of pediatric cancer cell lines to identify multiple opportunities for drug repurposing: Confirmatory screen for BT-12 cells (AID 1347112); further: nearly all actives have a fitted effect of over 55% in size
# Procedure, shortened: as §1
# [12] = qHTS of pediatric cancer cell lines to identify multiple opportunities for drug repurposing: Confirmatory screen for LAN-5 cells (AID 1347113); further: nearly all actives have a fitted effect of over 65% in size
# Procedure, shortened: as §1
# [13] = qHTS of pediatric cancer cell lines to identify multiple opportunities for drug repurposing: Confirmatory screen for DAOY cells (AID 1347114); further: nearly all actives have a fitted effect of over 65% in size; further: potency means the concentration at half of the fitted maximal effect
# Procedure, shortened: (§4)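 Viability measured as metabolically active cells via CellTiter-Glo luminescence following 48 hours of compound exposure, 11-point dilutions in confirmatory testing. 500-1,000 cells/well plated 5 hours before dosing; controls were DMSO and 2.3 µM bortezomib.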
# [14] = qHTS of pediatric cancer cell lines to identify multiple opportunities for drug repurposing: Confirmatory screen for NB-EBc1 cells (AID 1347115); further: nearly all actives have a fitted effect of over 45% in size
# Procedure, shortened: as §1
# [15] = qHTS of pediatric cancer cell lines to identify multiple opportunities for drug repurposing: Confirmatory screen for SJ-GBM2 cells (AID 1347116); further: nearly all actives have a fitted effect of over 60% in size
# Procedure, shortened: as §4
# [16] = qHTS of pediatric cancer cell lines to identify multiple opportunities for drug repurposing: Confirmatory screen for BT-37 cells (AID 1347117); further: nearly all actives have a fitted effect of over 55% in size
# Procedure, shortened: as §1
# [17] = qHTS of pediatric cancer cell lines to identify multiple opportunities for drug repurposing: Confirmatory screen for TC32 cells (AID 1347118); further: potency means the concentration at half of the fitted maximal effect; nearly all actives have a fitted effect of over 65% in size
# Procedure, shortened: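 Luminescent CellTiter-Glo read-out of metabolically active TC32 cells after 48 h compound exposure. Primary: MIPE 11-point, 0.78 nM–46 µM; NPC 8-point, 0.59 nM–46 µM. Confirmatory: 11-point dilutions.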
# [18] = qHTS of pediatric cancer cell lines to identify multiple opportunities for drug repurposing: Confirmatory screen for A673 cells (AID 1347110); further: nearly all actives have a fitted effect of over 65% in size
# Procedure, shortened: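 A673 cells seeded at 500-1,000 cells/well, rested 5 h, then dosed; primary MIPE 11-point (0.78 nM to 46 µM), NPC (0.59 nM to 46 µM); confirmatory 11-point. CellTiter-Glo luminescence after 48 h.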
structure (smiles),measurement,setting,value
CCNC(=O)CCCC=CC[C@@H]1[C@H](C=CC(O)CCc2ccccc2)[C@@H](O)C[C@@H]1O (stereo partly drawn),Potency,[1],inactive
same,Potency,[2],inactive
same,Potency,[3],inactive
same,Potency,[4],inactive
same,Potency,[5],inactive
same,Potency,[6],inactive
CC(C)(O)CC(=O)NCCn1ccc2ncnc(Nc3ccc(Oc4cccc(C(F)(F)F)c4)c(Cl)c3)c21,Potency,[2],30.6 µM (active)
same,Potency,[3],18.7 µM (active)
same,Potency,[5],inactive
CN(C)N=Nc1nc[nH]c1C(N)=O,Potency,[1],inactive
same,Potency,[3],inactive
same,Potency,[4],inactive
same,Potency,[5],inactive
same,Potency,[7],inactive
OC1CCC(Nc2ncc3nc(Nc4c(F)cc(F)cc4F)n([C@@H]4CCOC4)c3n2)CC1 (stereo partly drawn),Potency,[8],inactive
same,Potency,[1],inactive
same,Potency,[4],inactive
same,Potency,[5],inactive
same,Potency,[7],inactive
CCCCC[C@H](O)C=C[C@H]1[C@H](O)CC(=O)[C@H]1CCCCCCC(=O)O,Potency,[1],inactive
same,Potency,[2],inactive
same,Potency,[4],inactive
same,Potency,[5],inactive
same,Potency,[6],inactive
C=CCc1cccc(C=NNC(=O)CN2CCN(Cc3ccccc3)CC2)c1O,Potency,[8],24.3 µM (active)
same,Potency,[2],7.69 µM (active)
same,Potency,[3],16.6 µM (active)
same,Potency,[4],18.7 µM (active)
same,Potency,[7],18.7 µM (active)
CC=C(C(=CC)c1ccc(O)cc1)c1ccc(O)cc1,Potency,[1],inactive
same,Potency,[2],27.3 µM (active)
same,Potency,[4],18.7 µM (active)
same,Potency,[5],inactive
same,Potency,[6],inactive
CCOC(=O)[C@H]1O[C@H]1C(=O)N[C@@H](CC(C)C)C(=O)NCCC(C)C,Potency,[8],inactive
same,Potency,[1],inactive
same,Potency,[2],inactive
same,Potency,[4],inactive
O=C(Nc1cccc(C(F)(F)F)c1)Nc1cc(S(=O)(=O)NC2CC2)ccc1-c1ccsc1,Potency,[1],inactive
same,Potency,[3],29.6 µM (active)
same,Potency,[5],inactive
O=C(Nc1ccc(OC(F)(F)F)cc1)c1sccc1NCc1ccnc2ccccc12,Potency,[1],inactive
same,Potency,[4],inactive
same,Potency,[5],inactive
same,Potency,[6],inactive
C[C@]12CC[C@@H]3c4ccc(O)cc4CC[C@H]3[C@H]1[C@@H](O)[C@@H](O)[C@H]2O,Potency,[1],inactive
same,Potency,[6],inactive
CCCCCCCCCCCCCC(=O)N[C@H](CO)[C@H](O)c1ccc([N+](=O)[O-])cc1,Potency,[8],24.3 µM (active)
same,Potency,[1],inactive
same,Potency,[2],inactive
same,Potency,[5],inactive
same,Potency,[6],inactive
same,Potency,[7],inactive
Cc1cnc(CNC(=O)c2c(=O)c3ccc(N4CCCN(C)CC4)nc3n3c2sc2ccccc23)cn1,Potency,[1],inactive
same,Potency,[2],inactive
same,Potency,[3],inactive
same,Potency,[5],inactive
same,Potency,[7],inactive
N#Cc1ccc(Oc2ccc3c(c2)COB3O)cc1,Potency,[1],inactive
same,Potency,[3],inactive
same,Potency,[4],inactive
same,Potency,[5],inactive
same,Potency,[6],inactive
same,Potency,[7],inactive
O=C(CCCN1CCN(c2ccc(F)cc2)CC1)NC1c2ccccc2CSc2ccccc21 (stereo not drawn),Potency,[2],8.63 µM (active)
same,Potency,[5],inactive
Clc1ccc(C2(c3ccc(-c4cn[nH]c4)cc3)CCNCC2)cc1,Potency,[8],inactive
same,Potency,[3],26.4 µM (active)
same,Potency,[4],5.9 µM (active)
same,Potency,[5],inactive
CNC(=O)c1c(-c2ccc(F)cc2)oc2cc(N(CCO)S(C)(=O)=O)c(C3CC3)cc12,Potency,[2],27.3 µM (active)
same,Potency,[3],29.6 µM (active)
same,Potency,[6],inactive
same,Potency,[7],18.7 µM (active)
N=C1SC(=Cc2ccc(-c3ccc4c(c3)C(=O)NC4=O)o2)C(=O)N1c1ccc(Br)cc1,Potency,[1],inactive
same,Potency,[3],inactive
same,Potency,[4],inactive
same,Potency,[5],inactive
same,Potency,[6],inactive
Cc1cc(C(C)Nc2ccccc2)c2nc(N3CCOCC3)cc(=O)n2c1 (stereo not drawn),Potency,[8],inactive
same,Potency,[2],24.3 µM (active)
same,Potency,[5],inactive
Cc1cc(OCCCS(C)(=O)=O)cc(C)c1-c1cccc(COc2ccc3c(c2)OC[C@H]3CC(=O)O)c1,Potency,[1],inactive
same,Potency,[4],inactive
same,Potency,[5],inactive
COc1c(C)c2c(c(O)c1CC=C(C)CCC(=O)OCCN1CCOCC1)C(=O)OC2,Potency,[8],1.93 µM (active)
same,Potency,[1],inactive
same,Potency,[6],inactive
same,Potency,[7],inactive
CC(=O)NCCC(=O)N[C@@H](CCC(N)=O)C(=O)N[C@@H](CO)C(=O)N[C@@H](CCC(N)=O)C(=O)N[C@@H](CCC(N)=O)C(=O)N[C@H](C(=O)N[C@@H](Cc1ccccc1)C(=O)N[C@]1(C)CCCCCCC=CCCC[C@@](C)(C(=O)N[C@@H](CCC(N)=O)C(=O)N[C@@H](CC(N)=O)C(N)=O)NC(=O)[C@H](CC(C)C)NC(=O)[C@H](CC(C)C)NC(=O)[C@@H](CCCNC(=N)N)NC(=O)[C@H](Cc2c[nH]c3ccccc23)NC(=O)[C@H](CC(C)C)NC(=O)[C@H](CC(N)=O)NC1=O)[C@H](C)O,Potency,[1],inactive
same,Potency,[2],inactive
same,Potency,[4],inactive
same,Potency,[5],inactive
same,Potency,[7],18.7 µM (active)
CCCCC[C@H](O)C=C[C@H]1[C@H](O)CC(=O)[C@H]1CC=CCCCC(=O)O,Potency,[1],inactive
same,Potency,[2],inactive
same,Potency,[3],inactive
same,Potency,[4],inactive
same,Potency,[5],inactive
same,Potency,[6],inactive
same,Potency,[7],inactive
CCOC(=O)c1c(CSc2ccccc2)n(C)c2cc(Br)c(O)c(CN(C)C)c12,Potency,[2],27.3 µM (active)
same,Potency,[4],inactive
same,Potency,[5],inactive
COC1CCC(C(=O)c2ccc3nc4c(cc3c2)CCCO4)CC1 (stereo not drawn),Potency,[8],1.93 µM (active)
same,Potency,[1],inactive
same,Potency,[2],12.2 µM (active)
same,Potency,[3],26.4 µM (active)
same,Potency,[5],inactive
same,Potency,[9],inactive
same,Potency,[10],inactive
same,Potency,[11],inactive
same,Potency,[12],inactive
same,Potency,[13],23.3 µM (active)
same,Potency,[14],inactive
same,Potency,[15],inactive
same,Potency,[16],inactive
COc1cc(CNC(=O)CCCCC=CC(C)C)ccc1O,Potency,[8],inactive
same,Potency,[1],inactive
same,Potency,[3],inactive
same,Potency,[4],inactive
same,Potency,[5],inactive
same,Potency,[6],inactive
same,Potency,[7],inactive
same,Potency,[9],inactive
same,Potency,[11],inactive
same,Potency,[12],inactive
same,Potency,[13],inactive
same,Potency,[14],inactive
same,Potency,[16],inactive
same,Potency,[17],3.29 µM (active)
CN(C(Cc1ccc(OS(=O)(=O)c2cccc3cnccc23)cc1)C(=O)N1CCN(c2ccccc2)CC1)S(=O)(=O)c1cccc2cnccc12 (stereo not drawn),Potency,[2],13.7 µM (active)
same,Potency,[4],14.8 µM (active)
same,Potency,[6],inactive
same,Potency,[18],inactive
same,Potency,[10],2.93 µM (active)
same,Potency,[13],inactive
same,Potency,[17],3.69 µM (active)
